A1 inh – inhibitors of the anti-apoptotic protein A1, read as caspase activation. 330,000 compounds, 0.066% hits. caspase activation, % (test concentration not listed). MEF A1-2A-BIM cells, Caspase-Glo 3/7 luminescence, 3 h; percent of clofoctol response, vehicle zero;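 active = over half of replicate activation scores above 10%, or exactly half above 10 with the replicate mean above 10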
Beta apoptosis – beta cell apoptosis inhibition; INS-1E cytokine-induced death, ATP luminescence, 48 h; percent of positive-control rescue, neutral wells zero; protection from apoptosis, % (concentration not given with the values); 300,000 compounds, 0.8% hits;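 active = Every replicate reaches about 75%, or at least half do and their mean reaches it too, limit read from the data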;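 also: 0% = cytokine-treated negative control wells and 100% = positive control rescue; higher means more ATP so stronger rescue from cytokine killing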
aSyn UTR inh – 5' untranslated region of α-synuclein, MLPCN primary screen | inhibition, % (tested at 7.5 µM) | 300,000 compounds, 0.82% hits | AID 1813 | alpha-synuclein 5'UTR reporter, inhibitor activity; in the data active = inhibition above about 60%;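 also: H4 neuroglioblastoma cells stably carrying SNCA 5'UTR luciferase fusion; 0% = DMSO wells and 100% = positive control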
Mdm2-MdmX inh – disrupts the human Mdm2-MdmX interaction | SaOS-2 split-luciferase Mdm2/MdmX complementation, luminescence | inhibition, % at 8 µM | 330,000 compounds, 3% hits | AID 485346 | O15151+Q00987;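 active = inhibition of at least 50% at 8 µM in the primary screen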
Target sequence (O15151 whole entry, looked up): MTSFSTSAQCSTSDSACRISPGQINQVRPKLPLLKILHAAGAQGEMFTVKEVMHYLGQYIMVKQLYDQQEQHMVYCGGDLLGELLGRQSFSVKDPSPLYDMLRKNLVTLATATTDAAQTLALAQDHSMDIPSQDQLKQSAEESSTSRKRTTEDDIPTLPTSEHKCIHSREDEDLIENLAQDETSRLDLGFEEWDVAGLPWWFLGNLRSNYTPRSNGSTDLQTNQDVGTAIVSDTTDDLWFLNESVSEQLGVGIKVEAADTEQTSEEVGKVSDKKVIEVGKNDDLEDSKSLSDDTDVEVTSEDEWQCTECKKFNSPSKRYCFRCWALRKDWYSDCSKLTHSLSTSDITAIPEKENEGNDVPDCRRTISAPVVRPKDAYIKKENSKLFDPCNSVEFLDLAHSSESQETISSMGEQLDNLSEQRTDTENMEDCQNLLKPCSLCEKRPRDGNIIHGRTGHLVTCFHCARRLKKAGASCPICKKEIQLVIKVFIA
Target sequence (Q00987 whole entry, looked up): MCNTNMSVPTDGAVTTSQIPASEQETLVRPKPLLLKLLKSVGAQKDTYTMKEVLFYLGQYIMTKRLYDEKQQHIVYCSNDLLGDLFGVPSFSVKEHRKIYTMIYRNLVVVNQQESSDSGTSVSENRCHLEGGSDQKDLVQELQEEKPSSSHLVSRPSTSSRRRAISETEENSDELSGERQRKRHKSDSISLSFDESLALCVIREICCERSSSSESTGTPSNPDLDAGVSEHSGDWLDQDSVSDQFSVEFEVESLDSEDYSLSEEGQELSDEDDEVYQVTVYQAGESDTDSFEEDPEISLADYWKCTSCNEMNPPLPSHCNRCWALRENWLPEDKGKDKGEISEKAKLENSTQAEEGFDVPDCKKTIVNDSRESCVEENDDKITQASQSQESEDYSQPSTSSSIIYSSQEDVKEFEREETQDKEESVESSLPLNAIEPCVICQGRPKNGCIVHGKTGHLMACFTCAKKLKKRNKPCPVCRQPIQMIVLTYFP
CSC inhib – cancer stem cell inhibition; cancer stem cell-like cells viability, luminescence; inhibition, % at 7.5 µM; 300,000 compounds, 1.1% hits; in the data active = inhibition above about 75%; tested in HMLE shEcad cells
Mdm2 MdmX conf – human Mdm2/MdmX binding inhibition, confirmed. shares compounds with Mdm2-MdmX inh. luminescent assay. inhibition, % at 8 µM. 10,000 compounds, 55% hits; in the data active = inhibition above about 40%
FLuc counter – full-length luciferase inhibition in Mdm2/MdmX counter-screen. shares compounds with Mdm2-MdmX inh. SaOS-2 full-length luciferase counterscreen, luminescence. inhibition, % at 8 µM. 6,200 compounds, 77% hits;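 active = mean inhibition at 8 µM reaching about 37%, which flags the compound as non-specific, limit read from the data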;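 also: p53-null SaOS-2 cells with luciferase driven by a doxycycline-inducible promoter; compound on cells about two nights before reading with doxycycline added after day one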
Starred values were filed as active, the others as inactive; ? = inconclusive; / = not tested or not shown. Sampled rows, rich in hits. Any-hit rate of the full collection: about 4.1%.

SMILES	A1 inh	Beta apoptosis	aSyn UTR inh	Mdm2-MdmX inh	CSC inhib	Mdm2 MdmX conf	FLuc counter
Cc1nn(C)c(C(=O)NNC(=O)NC2CCCCC2)c1Cl	/	/	3	-4	/	/	/
C[C@H](CO)N1C[C@H](C)[C@@H](CN(C)S(=O)(=O)c2cccs2)Oc2ccc(NC(=O)Nc3ccc(C(F)(F)F)cc3)cc2C1=O	0	6	/	68*	61	-2	/
CC(NC(=O)CN1C(=O)NC(Cc2ccccc2)(Cc2ccccc2)C1=O)C12CC3CC(CC(C3)C1)C2 (centres undefined)	-1	17	14	77*	14	45*	65*
C[C@H]1CN([C@@H](C)CO)C(=O)c2cccc(NC(=O)Nc3ccc(C(F)(F)F)cc3)c2O[C@@H]1CN(C)S(=O)(=O)c1ccc(Cl)cc1	0	37	/	58*	130*	14	/
CN1CCN(c2ccccc2NC(=O)c2ccc(-c3ccc(Cl)cc3Cl)o2)CC1	0	18	-8	56*	101*	52*	86*
COc1ccc([N+](=O)[O-])cc1NS(=O)(=O)c1cc(C(=O)N2CCN(C)CC2)ccc1OC	0	-2	/	-22	/	/	/
COc1ccccc1NC(=S)N(Cc1cccnc1)Cc1ccccc1Cl	1	1	4	9	-3	/	/
CCOc1ccc(NC(=O)CN(C)C(=O)c2cc(-c3ccc(OC)cc3)nc3ccccc23)cc1OCC	0	5	-29	71*	-8	46*	75*
O=C(c1cc(-c2ccc3c(c2)OCO3)on1)N1CCN(c2ccc(F)cc2)CC1	/	/	-3	23	/	/	/
Cn1ccc(C(=O)OCC(=O)Nc2ccccc2Cl)n1	/	/	9	-26	/	/	/
CCOC(=O)c1c(C)[nH]c(C)c1C(=O)COC(=O)/C=C/c1ccc(OC)cc1	/	/	/	69*	/	77*	53*
Cc1cc(C(=O)CCl)c(C)n1-c1c(C)n(C)n(-c2ccccc2)c1=O	0	-24	8	51*	18	35	/
Cc1cnc(NC(=O)/C=C/c2ccc(Br)o2)s1	-1	28	-106	75*	-16	0	/
S=C(Nc1ccc(Br)cc1Cl)N1CCCC1	-3	-5	-91	-25	-6	/	/
CCCC(=O)NC(c1ccc2c(c1)OCO2)c1cc(Cl)c2cccnc2c1O (centres undefined)	-1	85*	80*	76*	113*	72*	21
COc1cccc(NC(=O)Nc2nc(SC)ns2)c1	-7	/	-151	-66	17	/	/
O=C(/C=C/c1ccc(O)cc1)c1ccccc1	-5	-1	-118	-38	39	/	/
Cc1cc(NCCCn2ccnc2)n2ncc(-c3ccc(Cl)cc3)c2n1	0	15	?	60*	42	86*	52*
Cc1nc(SCC(=O)NC2(C#N)CCCC2)n(CC(C)C)c1C	/	/	/	0	/	/	/
CNC[C@@H](C)NC[C@@H](Cc1ccccc1)NCCc1ccccc1	1	4	-23	69*	27	36	/
Clc1ccc2nc(-c3ccc4c(c3)OCO4)cn2c1	-10	7	57	-5	38	/	/
Cc1nc2c(-c3ccc(Cl)cc3)c(C)[nH]n2c(=O)c1Cc1ccccc1	1	98*	78*	53*	-9	61*	55*
OC(CN1CCN(c2cccc(C(F)(F)F)c2)CC1)c1c[nH]c2ccccc12 (centres undefined)	0	-5	21	50	/	46*	64*
Cc1c(C(=O)OCC(=O)N(C)Cc2ccc(Cl)cc2)oc2ccccc12	0	-2	/	-8	/	/	/
CCN(CC)C(=O)c1[nH]cnc1C(=O)Nc1cccc(C)c1	1	-5	/	14	23	/	/
SMILES	A1 inh	Beta apoptosis	aSyn UTR inh	Mdm2-MdmX inh	CSC inhib	Mdm2 MdmX conf	FLuc counter
NS(=O)(=O)c1ccc(CNC(=O)/C=C/c2cccc([N+](=O)[O-])c2)cc1	1	-2	-2	-1	-12	/	/
O=C(CN(Cc1ccc(Cl)cc1)S(=O)(=O)c1ccccc1)NCC1CCCO1 (centres undefined)	0	7	5	5	-4	/	/
CCn1c(=O)c(C(=O)NNC(=O)c2ccccc2)c(O)c2ccccc21	0	8	-17	50	0	43*	54*
CN(C)CCn1c(=O)n(C2CCCCC2)c(=O)c2c3c(sc21)CCCCC3	1	-6	-8	59*	34	45*	65*
COc1ccc(N(C(=O)c2ccccc2C)S(=O)(=O)c2cccs2)cc1	0	13	31	59*	?	53*	105*
CSCCC(NC(=O)c1ccco1)C(=O)N1CC=C(c2ccccc2)CC1 (centres undefined)	0	-3	4	6	-7	/	/
c1ccc(Nc2nc(-c3ccccc3)nc3ccccc23)cc1	1	15	1	24	49	/	/
COc1ccc(NC(=O)c2sc3ncnc(N4CCN(c5ccccn5)CC4)c3c2C)cc1Cl	1	/	16	57*	11	-5	/
O=c1o[nH]c(-c2ccccc2)c1-c1ccccc1	0	7	12	14	8	/	/
C/C(=N\NC(=O)C(C)Sc1ccccc1)c1ccc([N+](=O)[O-])cc1 (centres undefined)	0	/	-11	-9	-4	/	/
CC(=O)Nc1ccc(SCC(=O)c2cc(C)n(-c3ccccc3)c2C)cc1	-1	-1	17	65*	84*	79*	94*
Cc1cccc(Cn2nc(C(C)(C)C)cc2C(=O)Nc2ccc(F)cc2)c1	1	30	32	87*	70	81*	31
CCOC(=O)Cc1csc(NC(=O)c2cc(=O)c3ccccc3o2)n1	-1	3	-39	-5	3	/	/
CN(CC(=O)Nc1ccc(N2CCOCC2)cc1)C(=O)CCNC(=O)c1ccc(Br)cc1	0	/	-4	13	-7	/	/
COc1ccc(NC(=O)C(=O)NCC2CCCN2S(=O)(=O)c2ccc(C)cc2)cc1 (centres undefined)	1	/	91*	66*	60	79*	104*
COc1ccc(CN(C)CC(=O)Nc2cccc(S(=O)(=O)N3CCCC3)c2)cc1F	0	-2	/	1	-1	/	/
COc1ccccc1N1CCN(CCCNC(=O)C2CCCN(c3ncnc4c3nc3n4CCCCC3)C2)CC1 (centres undefined)	0	5	5	50*	-5	10	/
